Source: PubChem BioAssay AID485313 (National Center for Advancing Translational Sciences (NCATS), 2010)
The campaign covered roughly 320,000 compounds. About 7,600 (2.4%) were called active. A call without a number means that no potency is given here. Not shown: some 3% with an inconclusive outcome. The sample holds actives, similar compounds and a random draw of the others, so the mix is not that of the screen. Calls come from the whole dose curve; as a rule, active = well fitted activation curve with a large enough effect; inconclusive = small, poorly fitted or top-dose-only effect; inactive = no such curve, though single readings can be large or run the other way.

Test: qHTS Assay for NPC1 Promoter Activators; note: nearly all actives have a fitted effect of over 60% in size;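 for activation: reporter is driven by a mutant NPC1 promoter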
Details: Huh7 NPC1 promoter luciferase reporter, 24 h; series mostly up to 9.22 µM
Method in brief: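 Compounds in DMSO were transferred onto Huh7 NPC1-luciferase reporter cells pre-incubated 2 h; after 24 h at 37 °C, Amplite reagent was dispensed and luminescence recorded 10 min later.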
Potency is the fitted concentration of half-maximal effect.

Row | Compound | Potency
1 | O=S(=O)(NCCCCCCNS(=O)(=O)c1c(F)cccc1F)c1ccc2c(c1)OCCO2 | inactive
2 | CC[C@H](C)C(=O)N[C@H]1CCCN1C(=O)/C=C/c1ccccc1 | inactive
3 | COc1cc(C(=O)NCC(c2ccco2)N2CCCC2)ccc1OCc1ccccc1 (configuration not stated) | inactive
4 | c1cnc(Nc2nc(-c3ccc4ccccc4c3)cs2)nc1 | 0.282 µM (active)
5 | COCC1CCCN(Cc2nc(-c3ccc4c(c3)OCO4)no2)C1 (configuration not stated) | inactive
6 | Cc1ccccc1NC(=O)Cc1nc(COC(=O)c2cccnc2Cl)cs1 | inactive
7 | CCOc1ncccc1C(=O)Nc1ccc(S(=O)(=O)Nc2nc(C)cc(C)n2)cc1 | inactive
8 | CCCC(NCC(=O)Nc1ccccc1C(=O)NC1CC1)c1ccccc1 (configuration not stated) | inactive
9 | Nc1ccn(CC(=O)N2CCN(c3ccccn3)CC2)c(=O)n1 | inactive
10 | O=C(N/N=C/c1cccc(Br)c1)c1ccc(N2CCCC2=O)cc1 | inactive
11 | CC(NC(=O)Nc1cccc([N+](=O)[O-])c1)c1ccc2c(c1)OCO2 (configuration not stated) | inactive
12 | Cc1cc(C)c(C#N)c(SCC(=O)N(CC(C)C)C2CCS(=O)(=O)C2)n1 (configuration not stated) | inactive
13 | N#Cc1ccc(C(=O)OCC(=O)NC(=O)NC2CCCCC2)cc1 | inactive
14 | Cc1ccc(S(=O)(=O)NCCNC(C)c2ccc(Br)cc2)cc1 (configuration not stated) | inactive
15 | O=C(COC(=O)CNC(=O)c1ccccc1F)NCC(F)(F)F | inactive
16 | O=C(Oc1cccc(NC2=NS(=O)(=O)c3ccccc32)c1)c1ccncc1 | inactive
17 | Cc1ccc(C(=O)Oc2coc(CSc3nnc(NC(=O)c4cccs4)s3)cc2=O)cc1C | inactive
18 | Nc1nnc(SCC(=O)NCC(=O)Nc2ccc(F)c(F)c2F)s1 | inactive
19 | CC(C)c1ccc(S(=O)(=O)N2CCN(C(C)C(=O)NC3CCCC3)CC2)cc1 (configuration not stated) | inactive
20 | CCCNC(=O)CCc1c(C)nc2c(c(C)nn2-c2ccc(C)cc2)c1C | inactive
21 | O=C(c1ccc(F)cc1)n1c(=S)nc2ccccn21 | 0.355 µM (active)
22 | CCOC(=O)N1CCN(Cc2nc(N)nc(Nc3ccc(C)cc3)n2)CC1 | inactive

Row | Compound | Potency
23 | CCOC(=O)c1cn[nH]c1NC(=S)Nc1ccccc1 | 2.82 µM (active)
24 | Cc1cc(C)nc(Nc2n[nH]c(-c3ccccc3N)n2)n1 | 0.447 µM (active)
25 | S=C(c1ccc(-c2ccccc2)o1)N1CCCCC1 | 2.24 µM (active)
26 | Cc1ccc(N/N=C2\COC(C)(C)CC2=O)cc1 | 2.82 µM (active)
27 | Cc1nc2cc(NC(=O)NCc3ccccc3)ccc2o1 | inactive
28 | Cc1c(CCC(=O)O)c(=O)oc2cc3occ(-c4ccccc4)c3cc12 | inactive
29 | Cc1ccc(OCC(=O)Nc2ccc(-c3nnc(-c4ccco4)o3)cc2)cc1 | 2.82 µM (active)
30 | COc1ccc(-c2noc(-c3ccc(C)cc3)n2)cc1 | 2 µM (active)
31 | O=C(Nc1ccccc1F)c1ccc(S(=O)(=O)N2CCCCCC2)cc1 | inactive
32 | Cc1cc(C)cc(OCC(=O)OCC(=O)NC2CCCC2)c1 | inactive
33 | CC1(C)O[C@@H]2[C@H](O1)[C@@H](COS(=O)(=O)O)O[C@H]2n1cnc2c(=O)[nH]cnc21 | inactive
34 | CCCc1nnc(NC(=O)c2cc(OC)cc(OC)c2)s1 | inactive
35 | S=C(c1ccccc1)N1CCCC1 | inactive
36 | CN(C)c1nnnn1-c1ccc(Cl)cc1 | inactive
37 | O=S(=O)(Nc1ccc(-n2cnnn2)cc1)c1ccc(Cl)cc1 | inactive
38 | O=C(Nc1ccc2oc(-c3ccc4ccccc4c3)nc2c1)c1cccs1 | 0.891 µM (active)
39 | CN(CC(=O)NCC(c1ccccc1)N1CCCC1)S(=O)(=O)c1ccc(Cl)cc1 (configuration not stated) | inactive
40 | O=C(Nc1ccnc(-c2ccncc2)n1)c1cccs1 | inactive
41 | CN1CCN(S(=O)(=O)c2cccc(C(=O)Nc3sccc3C#N)c2)CC1 | inactive
42 | C=CCN1CCN(C(=O)CCCc2ccccc2)CC1 | 0.316 µM (active)
43 | CC1CCN(C(=O)CCNC(=O)c2ccccc2)CC1 | inactive
44 | COc1cccc2cc(C(N)=O)/c(=N\NC(=O)c3ccccc3)oc12 | 2.82 µM (active)

Row | Compound | Potency
45 | Cc1cc(NC(=O)c2ccc(F)cc2)ccc1NC(=O)c1ccco1 | inactive
46 | COc1ccc(CNC(=O)c2ccc(Br)s2)cc1OC | inactive
47 | O=C(Nn1cnc2ccccc2c1=O)c1ccccc1 | inactive
48 | Cc1nc(-c2ccc(NC(=O)c3cccs3)cc2)cs1 | 0.355 µM (active)
49 | c1csc(-c2nnc(COc3ccc4c(c3)OCO4)o2)c1 | inactive
50 | COc1c(Cl)cc(C(=O)Nc2ccc(Cl)cn2)cc1Cl | inactive
51 | CSc1ccc(C#N)cc1NC(=O)c1cccc(Cl)c1 | inactive
52 | COc1ccc(C(=O)Nc2ccc(F)cc2F)cc1 | 3.16 µM (active)
53 | Cc1cc2nc(SCCN3CCOCC3)[nH]c2cc1C | 3.98 µM (active)
54 | Cc1ccccc1Nc1nc(N)nc(CSc2ccccc2)n1 | 1.26 µM (active)
55 | Cc1cc(C)nc(NC(=O)/C=C/c2ccc(Cl)cc2)n1 | inactive
56 | COc1cccc(C(=O)Nc2ccc(N3CCCC3)cc2)c1 | 0.891 µM (active)
57 | CCCc1c(C(=O)O)cnn1-c1ccc(Cl)cc1 | inactive
58 | O=C(c1cn(-c2ccccc2)nc1-c1cccnc1)N1CCN(S(=O)(=O)c2ccccc2F)CC1 | inactive
59 | O=C(CCS(=O)(=O)Cc1ccccc1)Nc1ccc2c(c1)OCCO2 | inactive
60 | COc1ccc2c(c1OC)C(=O)N(c1ncn[nH]1)C2 | inactive
61 | COCCN(C(=O)CSCc1ccc(C)cc1)c1c(N)n(CC(C)C)c(=O)[nH]c1=O | inactive
62 | COc1cccc(/C=C/c2ccc3ccccc3n2)c1OC(C)=O | 1 µM (active)
63 | Cc1ccc(Nc2nnc(SCC(=O)c3cc4ccccc4o3)s2)cc1C | inactive
64 | CCOc1ccc(NC(=O)CN(C)C(=O)Cc2sc(C)nc2-c2ccc(F)cc2)cc1OCC | inactive
65 | Cc1ccc(NC(=O)CN(C)C(=O)COC(=O)c2nccnc2N)cc1 | inactive
66 | COc1cc(SC)ccc1C(=O)Nc1cc(C)ccn1 | 3.16 µM (active)

Row | Compound | Potency
67 | Cc1ccc(S(=O)(=O)Nc2nc(CN3CCOCC3)nc3sc(C)c(C)c23)cc1 | inactive
68 | CC(=O)NC12CC3CC(C1)CC(C(=O)N1CCN(S(=O)(=O)c4cccs4)CC1)(C3)C2 | inactive
69 | O=C(CN1CCc2cc3c(cc2C1)OCCCO3)Nc1ccccc1 | inactive
70 | CCCC(=O)Nc1nc2ccc(NC(=O)c3c(F)c(F)c(OC)c(F)c3F)cc2s1 | inactive
71 | CCN1C(=O)[C@@H]2[C@@H](c3ccc(-c4cccc(Cl)c4)cc3)N3CCC[C@@]3(C(=O)OC)[C@@H]2C1=O | inactive
72 | COc1ccc2c(C)cc(SCC(=O)NCC3CCCO3)nc2c1 (configuration not stated) | inactive
73 | COc1ccc(COCC(O)CN2CCC(C(N)=O)CC2)cc1 (configuration not stated) | inactive
74 | Cc1ccnc(NC(=O)c2ccco2)n1 | inactive
75 | O=C(CNC(=O)c1cccs1)N/N=C/c1cccc(Br)c1 | inactive
76 | CCOC(=O)C1=C(c2ccccc2)O/C(=C(/C(=O)OC)C(F)(F)F)S1 | inactive
77 | COCc1c(C(=O)OCC(=O)Nc2ccc(OC(F)F)cc2)oc2ccccc12 | inactive
78 | CCN(CC(=O)NCc1cccs1)C(=O)/C=C/c1ccc(C)cc1 | inactive
79 | COc1cccc(-c2cc(C(=O)N3CCN(c4ccccc4OC)CC3)no2)c1 | inactive
80 | COC(=O)c1ccc(N2CCOCC2)c(NC(=O)c2ccc3c(c2)OCCO3)c1 | inactive
81 | CC(C)CNC(=S)Nc1ccc(F)cc1 | inactive
82 | COc1ccc(NS(=O)(=O)c2cc(C(=O)Nc3ccccc3C(=O)O)ccc2C)cc1 | inactive
83 | O=C(Nc1nc2cc3c(cc2s1)OCCO3)c1cccc(S(=O)(=O)N2CCOCC2)c1 | inactive
84 | CCN(CC)c1ccc(/C=N/NC(=O)CNC(=O)c2cccs2)cc1 | inactive
85 | CC(C)CNC(=O)c1cc(-c2ccc(Br)cc2)on1 | 3.16 µM (active)
86 | O=C(Nc1cccnc1)c1cc(Cl)ccc1Cl | inactive
87 | COc1ccc(CCCc2nnc(SCc3nc4ccccc4c(=O)[nH]3)n2C)cc1 | inactive
88 | CC(C)(C)OC(=O)NCCCCCNC(=O)c1nc[nH]c1C(=O)NCc1ccccc1 | inactive

Row | Compound | Potency
89 | Cc1c(N=Nc2ccc(N(C)C)cc2)c(=O)n(-c2ccccc2)n1C | 3.55 µM (active)
90 | CCS(=O)(=O)n1nc(-c2ccc(OC)cc2)nc1SC | inactive
91 | C=CCNC(=O)c1ccc(C)c(Br)c1 | inactive
92 | CCCCc1ccc(NC(=S)NCCCN2CCOCC2)cc1 | inactive
93 | CCN1CCN(C(=O)CSc2ccc(C)cc2)CC1 | inactive
94 | CCN(CC(=O)Nc1ccccc1C(F)(F)F)C(=O)C1CCN(C(=O)Nc2ccccc2)CC1 | inactive
95 | COCCN1C(=O)C(=O)/C(=C(/O)c2ccc(S(=O)(=O)N3CCCCC3)cc2)C1c1ccc(OC)c(OC)c1 (configuration not stated) | inactive
96 | CCOc1cc(CN2CCN(C(=O)CC(C)C)CC2)ccc1OC | inactive
97 | Cc1c(C(=O)NNC(=O)c2ccncc2)oc2ccccc12 | inactive
98 | CC(=O)c1ccc(OCCCC(=O)Nc2ccc(C)c(S(=O)(=O)N3CCOCC3)c2)cc1 | inactive
99 | CCCC(=O)N(CCN1CCOCC1)c1nc2ccc(OCC)cc2s1 | inactive
100 | Cc1cc(C)cc(NC(=O)N2CCCCCCC2)c1 | inactive
101 | NC(=O)NCCCC(=O)O | inactive
102 | CCCCn1c(N)c(N(CCC(C)C)C(=O)COC(=O)c2cccnc2OCC)c(=O)[nH]c1=O | inactive
103 | O=C(COC(=O)c1cc(S(=O)(=O)N2CCOCC2)ccc1Cl)NCCc1ccccc1 | inactive
104 | CCCC(=O)Nc1ccc2c(c1)nc(CCNC(=O)c1ccco1)n2C | inactive
105 | CC(=O)Cn1cnc2c(cnn2-c2ccccc2)c1=O | inactive
106 | Nc1ccc(-c2sc(N)nc2-c2ccccc2)cc1 | inactive
107 | COc1ccccc1OCCNC(=O)CCNC(=O)c1ccccc1Cl | inactive
